From the supplement of paper PMC11732987, “Enantioselective OTUD7B fragment discovery through chemoproteomics screening and high-throughput optimisation” (Communications Chemistry, 2025)

Columns and labels:
Test in all cases: log2 ratio of Biotin-Ahx-Ub-VS probe labelling (fragment/DMSO); higher = less target engagement (more negative = stronger competition), active = hit call of the paper (q ≤ 0.05, log2 ratio ≤ -1)
Conditions in all cases: compound concentration: 200 uM; treatment time: 3 h
[1] = target: T1, USP42 (UniProt Q9H9J4)
T1 sequence (whole entry): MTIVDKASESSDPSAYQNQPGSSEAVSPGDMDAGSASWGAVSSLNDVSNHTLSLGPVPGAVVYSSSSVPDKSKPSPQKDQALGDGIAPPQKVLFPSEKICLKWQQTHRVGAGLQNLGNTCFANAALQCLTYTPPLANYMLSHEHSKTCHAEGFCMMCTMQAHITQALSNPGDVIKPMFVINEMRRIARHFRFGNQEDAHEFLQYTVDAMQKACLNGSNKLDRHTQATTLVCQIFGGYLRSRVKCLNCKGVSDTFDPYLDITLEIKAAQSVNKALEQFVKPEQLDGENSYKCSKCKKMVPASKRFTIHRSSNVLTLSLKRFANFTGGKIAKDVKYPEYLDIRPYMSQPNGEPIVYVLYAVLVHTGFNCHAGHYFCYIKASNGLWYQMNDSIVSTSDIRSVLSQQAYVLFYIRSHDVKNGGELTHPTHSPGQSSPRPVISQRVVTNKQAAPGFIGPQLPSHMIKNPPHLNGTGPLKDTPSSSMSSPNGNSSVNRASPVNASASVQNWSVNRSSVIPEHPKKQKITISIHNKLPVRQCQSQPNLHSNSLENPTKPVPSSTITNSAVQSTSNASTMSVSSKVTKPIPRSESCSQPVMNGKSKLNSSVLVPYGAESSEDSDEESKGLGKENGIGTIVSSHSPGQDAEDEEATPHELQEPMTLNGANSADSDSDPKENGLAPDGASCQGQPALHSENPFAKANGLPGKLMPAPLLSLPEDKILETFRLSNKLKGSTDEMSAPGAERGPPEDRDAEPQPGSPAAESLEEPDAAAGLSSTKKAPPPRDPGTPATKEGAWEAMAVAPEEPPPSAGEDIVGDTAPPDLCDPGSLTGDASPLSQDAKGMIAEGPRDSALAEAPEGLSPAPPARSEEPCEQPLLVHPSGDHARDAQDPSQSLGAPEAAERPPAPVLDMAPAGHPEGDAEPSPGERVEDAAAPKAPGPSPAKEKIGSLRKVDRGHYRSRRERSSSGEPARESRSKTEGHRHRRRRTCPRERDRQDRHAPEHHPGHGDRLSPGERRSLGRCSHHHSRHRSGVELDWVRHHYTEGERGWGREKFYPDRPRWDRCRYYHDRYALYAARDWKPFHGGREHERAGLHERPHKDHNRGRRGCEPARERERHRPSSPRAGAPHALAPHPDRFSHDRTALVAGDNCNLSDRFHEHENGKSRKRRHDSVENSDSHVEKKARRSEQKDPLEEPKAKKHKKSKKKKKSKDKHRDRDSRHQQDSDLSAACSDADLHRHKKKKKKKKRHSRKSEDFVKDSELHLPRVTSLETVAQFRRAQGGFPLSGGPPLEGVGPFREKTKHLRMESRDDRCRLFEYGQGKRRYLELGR
Summary of the method: (§1)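 HEK293T lysate (495 µg per sample, in Tris/CHAPS/IGEPAL buffer with protease inhibitors) was treated in triplicate with fragment at 200 µM or with DMSO for 3 h. It was then treated with Biotin-Ahx-Ub-VS (0.5 µM final) for 1 h. Labelled DUBs were NeutrAvidin-enriched, digested with LysC and trypsin, and run by diaPASEF LC-MS/MS. Spectronaut label-free quantities were global-median-normalised. Values are average log2 ratios fragment/DMSO by unpaired t-test, using proteins with ≥2 unique peptides.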

[2] = target: USP46 (UniProt P62068)
Summary of the method: as §1

[3] = target: T2, USP47 (UniProt Q96K76)
T2 sequence (whole entry): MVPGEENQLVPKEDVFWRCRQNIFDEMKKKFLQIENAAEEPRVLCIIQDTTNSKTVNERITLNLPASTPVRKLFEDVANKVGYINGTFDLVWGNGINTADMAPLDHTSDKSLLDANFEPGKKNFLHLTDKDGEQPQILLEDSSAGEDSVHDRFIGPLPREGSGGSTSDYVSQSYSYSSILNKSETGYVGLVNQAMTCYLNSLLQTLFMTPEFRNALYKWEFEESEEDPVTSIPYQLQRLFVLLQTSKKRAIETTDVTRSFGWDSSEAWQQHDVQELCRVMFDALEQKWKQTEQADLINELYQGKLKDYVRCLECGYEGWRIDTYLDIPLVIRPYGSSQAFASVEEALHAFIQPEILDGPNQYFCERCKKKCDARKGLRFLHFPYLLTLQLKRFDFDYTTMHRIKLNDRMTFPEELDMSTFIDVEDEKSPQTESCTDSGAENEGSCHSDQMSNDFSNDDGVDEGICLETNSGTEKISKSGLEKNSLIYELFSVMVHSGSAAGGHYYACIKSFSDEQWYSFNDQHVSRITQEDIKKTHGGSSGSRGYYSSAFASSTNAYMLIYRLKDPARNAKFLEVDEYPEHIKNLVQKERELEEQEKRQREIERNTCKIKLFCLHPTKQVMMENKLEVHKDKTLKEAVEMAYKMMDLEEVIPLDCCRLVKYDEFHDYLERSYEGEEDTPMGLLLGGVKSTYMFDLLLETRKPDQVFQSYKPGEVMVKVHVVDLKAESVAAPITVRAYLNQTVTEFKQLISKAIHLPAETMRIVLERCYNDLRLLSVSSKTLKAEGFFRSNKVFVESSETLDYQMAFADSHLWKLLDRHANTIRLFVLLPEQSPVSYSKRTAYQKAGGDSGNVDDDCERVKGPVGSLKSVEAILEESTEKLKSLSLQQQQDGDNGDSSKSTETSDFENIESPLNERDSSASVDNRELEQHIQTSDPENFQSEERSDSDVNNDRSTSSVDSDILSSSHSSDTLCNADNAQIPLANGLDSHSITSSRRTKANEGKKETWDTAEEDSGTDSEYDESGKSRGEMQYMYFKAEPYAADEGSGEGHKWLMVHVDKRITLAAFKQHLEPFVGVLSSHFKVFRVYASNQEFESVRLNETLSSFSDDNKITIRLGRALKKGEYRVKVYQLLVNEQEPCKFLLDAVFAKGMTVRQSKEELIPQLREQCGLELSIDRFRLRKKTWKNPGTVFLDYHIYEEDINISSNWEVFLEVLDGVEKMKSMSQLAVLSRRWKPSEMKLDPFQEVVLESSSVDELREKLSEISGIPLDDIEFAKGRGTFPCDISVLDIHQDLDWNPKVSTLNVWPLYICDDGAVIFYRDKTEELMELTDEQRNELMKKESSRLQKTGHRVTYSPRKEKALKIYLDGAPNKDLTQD
Summary of the method: as §1

[4] = target: T3, USP48 (UniProt Q86UV5)
T3 sequence (whole entry): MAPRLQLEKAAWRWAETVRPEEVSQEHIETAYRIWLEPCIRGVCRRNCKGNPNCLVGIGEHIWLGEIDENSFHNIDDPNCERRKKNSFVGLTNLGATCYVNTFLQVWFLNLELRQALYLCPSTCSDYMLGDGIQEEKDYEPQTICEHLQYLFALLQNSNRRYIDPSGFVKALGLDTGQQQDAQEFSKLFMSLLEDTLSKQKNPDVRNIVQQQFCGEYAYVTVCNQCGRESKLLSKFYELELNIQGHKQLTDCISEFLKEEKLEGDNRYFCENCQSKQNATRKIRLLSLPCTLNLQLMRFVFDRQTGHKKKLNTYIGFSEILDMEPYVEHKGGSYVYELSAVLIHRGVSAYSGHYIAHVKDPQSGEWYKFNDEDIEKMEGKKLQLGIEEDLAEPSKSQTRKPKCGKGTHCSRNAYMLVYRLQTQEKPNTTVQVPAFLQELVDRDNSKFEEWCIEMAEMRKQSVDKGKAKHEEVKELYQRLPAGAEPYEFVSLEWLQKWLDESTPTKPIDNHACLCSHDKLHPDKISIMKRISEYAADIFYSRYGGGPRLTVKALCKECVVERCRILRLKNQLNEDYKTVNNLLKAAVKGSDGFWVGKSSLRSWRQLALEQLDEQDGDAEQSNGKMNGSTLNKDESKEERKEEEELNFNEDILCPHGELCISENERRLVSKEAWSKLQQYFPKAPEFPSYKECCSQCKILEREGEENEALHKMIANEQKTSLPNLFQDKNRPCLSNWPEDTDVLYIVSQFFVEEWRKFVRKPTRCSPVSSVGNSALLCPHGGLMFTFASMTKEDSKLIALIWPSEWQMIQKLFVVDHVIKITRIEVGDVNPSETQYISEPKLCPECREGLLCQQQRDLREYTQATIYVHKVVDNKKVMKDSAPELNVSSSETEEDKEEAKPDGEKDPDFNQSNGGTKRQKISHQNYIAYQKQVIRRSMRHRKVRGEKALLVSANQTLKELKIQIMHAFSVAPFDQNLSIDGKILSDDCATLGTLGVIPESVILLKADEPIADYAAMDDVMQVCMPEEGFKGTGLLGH
Summary of the method: as §1

[5] = target: T4, USP5 (UniProt P45974)
T4 sequence (whole entry): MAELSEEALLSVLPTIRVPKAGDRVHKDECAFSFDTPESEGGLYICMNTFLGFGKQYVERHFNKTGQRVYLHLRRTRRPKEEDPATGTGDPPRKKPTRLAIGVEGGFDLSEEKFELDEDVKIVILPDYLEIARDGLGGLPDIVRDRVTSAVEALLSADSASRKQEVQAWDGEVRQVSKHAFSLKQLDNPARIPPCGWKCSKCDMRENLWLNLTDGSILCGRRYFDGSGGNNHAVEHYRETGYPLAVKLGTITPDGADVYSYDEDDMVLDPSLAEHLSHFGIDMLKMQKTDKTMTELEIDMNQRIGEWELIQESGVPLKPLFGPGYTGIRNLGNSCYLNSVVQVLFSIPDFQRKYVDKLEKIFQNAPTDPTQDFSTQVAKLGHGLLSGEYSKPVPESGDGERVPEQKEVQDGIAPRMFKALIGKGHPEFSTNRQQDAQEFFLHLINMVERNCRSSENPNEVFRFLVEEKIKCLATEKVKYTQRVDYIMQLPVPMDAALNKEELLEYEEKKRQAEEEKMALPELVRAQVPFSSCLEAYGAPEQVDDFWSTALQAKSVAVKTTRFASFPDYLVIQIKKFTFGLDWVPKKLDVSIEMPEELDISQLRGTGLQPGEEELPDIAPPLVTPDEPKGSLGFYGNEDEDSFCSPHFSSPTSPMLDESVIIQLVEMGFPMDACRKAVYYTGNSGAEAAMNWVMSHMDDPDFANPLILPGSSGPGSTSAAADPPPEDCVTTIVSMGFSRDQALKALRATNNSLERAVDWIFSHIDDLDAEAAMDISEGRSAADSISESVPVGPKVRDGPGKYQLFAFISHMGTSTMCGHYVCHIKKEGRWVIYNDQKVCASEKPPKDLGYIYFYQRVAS
Summary of the method: as §1

[6] = target: USP54 (UniProt Q70EL1)
Summary of the method: as §1

[7] = target: USP7 (UniProt Q93009)
Summary of the method: as §1

[8] = target: T5, USP8 (UniProt P40818)
T5 sequence (whole entry): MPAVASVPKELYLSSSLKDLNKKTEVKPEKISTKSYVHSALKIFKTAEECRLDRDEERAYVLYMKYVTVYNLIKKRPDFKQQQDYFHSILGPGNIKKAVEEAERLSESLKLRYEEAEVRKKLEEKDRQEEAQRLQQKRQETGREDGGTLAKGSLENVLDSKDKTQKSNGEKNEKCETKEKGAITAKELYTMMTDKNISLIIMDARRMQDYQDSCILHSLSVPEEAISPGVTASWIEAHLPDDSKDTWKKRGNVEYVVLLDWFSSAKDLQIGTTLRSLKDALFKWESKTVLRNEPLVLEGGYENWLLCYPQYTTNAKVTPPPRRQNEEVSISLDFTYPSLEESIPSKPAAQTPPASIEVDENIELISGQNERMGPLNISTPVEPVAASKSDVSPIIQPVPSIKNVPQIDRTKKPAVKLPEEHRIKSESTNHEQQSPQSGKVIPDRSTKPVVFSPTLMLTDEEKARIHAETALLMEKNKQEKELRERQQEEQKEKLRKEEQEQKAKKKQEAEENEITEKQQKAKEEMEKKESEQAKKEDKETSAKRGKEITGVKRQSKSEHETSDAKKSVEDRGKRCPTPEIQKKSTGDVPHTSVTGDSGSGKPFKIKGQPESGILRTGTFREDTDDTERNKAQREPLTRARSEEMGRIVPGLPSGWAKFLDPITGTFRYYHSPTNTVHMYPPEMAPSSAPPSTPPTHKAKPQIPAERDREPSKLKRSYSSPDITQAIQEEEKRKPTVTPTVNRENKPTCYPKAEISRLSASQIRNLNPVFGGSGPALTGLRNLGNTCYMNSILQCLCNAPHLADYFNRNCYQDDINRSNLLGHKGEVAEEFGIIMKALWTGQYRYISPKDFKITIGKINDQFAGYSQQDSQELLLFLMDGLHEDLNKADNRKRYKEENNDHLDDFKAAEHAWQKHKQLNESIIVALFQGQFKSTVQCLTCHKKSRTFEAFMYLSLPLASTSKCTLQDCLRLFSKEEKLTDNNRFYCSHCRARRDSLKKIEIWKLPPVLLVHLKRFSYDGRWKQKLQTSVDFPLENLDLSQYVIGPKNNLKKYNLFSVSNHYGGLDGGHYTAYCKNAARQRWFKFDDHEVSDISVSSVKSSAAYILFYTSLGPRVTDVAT
Summary of the method: as §1

Measured: log2 ratio of Biotin-Ahx-Ub-VS probe labelling

Chain of USP7 (Q93009 whole entry, looked up): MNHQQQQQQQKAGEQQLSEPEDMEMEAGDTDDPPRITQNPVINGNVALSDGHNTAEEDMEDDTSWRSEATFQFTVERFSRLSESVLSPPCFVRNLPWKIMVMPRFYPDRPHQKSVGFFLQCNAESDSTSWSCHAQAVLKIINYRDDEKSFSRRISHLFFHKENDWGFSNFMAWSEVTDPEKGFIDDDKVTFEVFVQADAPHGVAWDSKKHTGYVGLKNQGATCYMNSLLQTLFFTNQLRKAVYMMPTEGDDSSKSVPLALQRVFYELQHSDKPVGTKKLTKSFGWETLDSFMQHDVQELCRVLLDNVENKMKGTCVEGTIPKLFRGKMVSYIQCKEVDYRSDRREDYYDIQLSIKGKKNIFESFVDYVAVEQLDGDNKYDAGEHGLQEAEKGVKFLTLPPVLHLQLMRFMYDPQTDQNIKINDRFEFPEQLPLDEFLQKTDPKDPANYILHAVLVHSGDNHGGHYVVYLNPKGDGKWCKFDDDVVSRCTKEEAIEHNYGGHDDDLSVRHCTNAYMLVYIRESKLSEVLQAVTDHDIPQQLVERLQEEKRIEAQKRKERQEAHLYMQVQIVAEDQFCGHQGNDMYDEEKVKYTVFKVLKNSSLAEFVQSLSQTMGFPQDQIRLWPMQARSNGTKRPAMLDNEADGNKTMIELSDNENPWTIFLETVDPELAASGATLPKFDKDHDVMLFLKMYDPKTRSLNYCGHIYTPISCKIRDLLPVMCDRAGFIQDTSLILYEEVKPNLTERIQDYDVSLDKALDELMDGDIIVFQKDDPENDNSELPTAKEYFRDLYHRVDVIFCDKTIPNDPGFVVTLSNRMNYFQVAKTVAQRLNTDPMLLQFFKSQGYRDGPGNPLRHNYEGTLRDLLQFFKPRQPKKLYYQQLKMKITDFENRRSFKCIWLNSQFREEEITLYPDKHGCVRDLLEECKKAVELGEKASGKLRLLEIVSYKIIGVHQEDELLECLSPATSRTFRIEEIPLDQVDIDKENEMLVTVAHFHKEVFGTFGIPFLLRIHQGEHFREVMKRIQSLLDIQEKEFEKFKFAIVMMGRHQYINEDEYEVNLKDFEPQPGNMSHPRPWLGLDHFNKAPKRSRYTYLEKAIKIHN
Chain of USP46 (P62068 whole entry): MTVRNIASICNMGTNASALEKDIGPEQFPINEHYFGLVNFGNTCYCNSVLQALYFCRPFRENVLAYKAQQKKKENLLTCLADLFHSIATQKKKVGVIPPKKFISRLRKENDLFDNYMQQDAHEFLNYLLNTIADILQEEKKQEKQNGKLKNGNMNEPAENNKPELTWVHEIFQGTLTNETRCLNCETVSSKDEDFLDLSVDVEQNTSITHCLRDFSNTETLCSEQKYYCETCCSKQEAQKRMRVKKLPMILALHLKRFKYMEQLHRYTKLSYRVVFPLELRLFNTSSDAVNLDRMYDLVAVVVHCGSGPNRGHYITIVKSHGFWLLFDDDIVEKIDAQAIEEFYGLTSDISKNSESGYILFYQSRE
Chain of USP54 (Q70EL1 whole entry): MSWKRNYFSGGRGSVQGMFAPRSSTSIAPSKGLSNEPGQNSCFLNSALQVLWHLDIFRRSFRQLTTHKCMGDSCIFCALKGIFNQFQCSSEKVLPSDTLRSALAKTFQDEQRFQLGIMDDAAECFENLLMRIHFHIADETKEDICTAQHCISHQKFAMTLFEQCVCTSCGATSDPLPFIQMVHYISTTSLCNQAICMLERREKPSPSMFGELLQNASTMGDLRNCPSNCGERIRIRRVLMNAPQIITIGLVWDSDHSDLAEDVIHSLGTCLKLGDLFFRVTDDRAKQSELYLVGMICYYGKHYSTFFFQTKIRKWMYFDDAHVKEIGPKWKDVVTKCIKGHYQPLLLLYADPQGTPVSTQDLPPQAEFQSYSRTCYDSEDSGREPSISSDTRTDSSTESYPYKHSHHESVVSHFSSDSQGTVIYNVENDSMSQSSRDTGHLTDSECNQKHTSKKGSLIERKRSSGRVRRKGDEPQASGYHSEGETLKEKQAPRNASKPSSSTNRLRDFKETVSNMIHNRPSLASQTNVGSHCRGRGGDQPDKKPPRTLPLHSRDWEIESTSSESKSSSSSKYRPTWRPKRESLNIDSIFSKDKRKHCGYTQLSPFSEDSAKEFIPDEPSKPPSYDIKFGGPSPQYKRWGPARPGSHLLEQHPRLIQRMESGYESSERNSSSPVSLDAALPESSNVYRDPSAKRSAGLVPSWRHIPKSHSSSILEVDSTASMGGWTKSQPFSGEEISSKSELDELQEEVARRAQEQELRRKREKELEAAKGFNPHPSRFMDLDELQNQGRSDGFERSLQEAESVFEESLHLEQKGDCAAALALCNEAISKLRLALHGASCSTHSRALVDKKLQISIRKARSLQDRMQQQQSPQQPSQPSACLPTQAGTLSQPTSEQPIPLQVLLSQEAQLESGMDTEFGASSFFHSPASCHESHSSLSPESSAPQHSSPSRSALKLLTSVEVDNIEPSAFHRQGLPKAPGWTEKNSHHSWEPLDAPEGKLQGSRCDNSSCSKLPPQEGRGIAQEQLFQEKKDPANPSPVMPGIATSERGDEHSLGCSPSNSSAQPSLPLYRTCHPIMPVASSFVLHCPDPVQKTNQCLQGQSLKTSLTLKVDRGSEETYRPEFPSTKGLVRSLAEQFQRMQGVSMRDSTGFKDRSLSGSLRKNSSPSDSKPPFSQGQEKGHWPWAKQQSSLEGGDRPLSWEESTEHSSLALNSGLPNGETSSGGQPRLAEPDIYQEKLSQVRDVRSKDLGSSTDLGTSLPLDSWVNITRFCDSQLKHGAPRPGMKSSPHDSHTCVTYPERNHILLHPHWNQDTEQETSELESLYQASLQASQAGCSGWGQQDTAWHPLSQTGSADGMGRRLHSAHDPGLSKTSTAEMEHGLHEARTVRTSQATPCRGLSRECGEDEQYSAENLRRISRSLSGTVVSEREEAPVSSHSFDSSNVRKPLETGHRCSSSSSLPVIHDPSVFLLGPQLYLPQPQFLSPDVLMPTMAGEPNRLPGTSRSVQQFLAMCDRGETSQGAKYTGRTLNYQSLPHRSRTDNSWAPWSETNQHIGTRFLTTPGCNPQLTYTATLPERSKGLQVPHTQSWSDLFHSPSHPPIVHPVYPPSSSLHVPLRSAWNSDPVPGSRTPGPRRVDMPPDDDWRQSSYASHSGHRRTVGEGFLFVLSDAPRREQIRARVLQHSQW

O=C(CCl)Nc1nc(-c2cccs2)cs1
inactive: [1] 0.598 | [2] -0.255 | [3] -0.799 | [4] -0.537 | [5] 0.0914 | [6] 0.00682 | [7] -0.679 | [8] 0.0395
